PubChem BioAssay (NCI)
The panel holds about 83,000 compounds, 20% with a hit somewhere; the sample as a whole holds those more often.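 In brief: 96-well plates, 48 h treatment, single concentration, percent growth endpoint.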 Calls of active or inactive are those of the source. The calls were made as follows: active = growth percent below 10; inactive = the rest.

Assays:
Test in all cases: NCI-60 one-dose screen, 48 h (100 = growth as untreated, 0 = no growth, -100 = all killed)
Conditions in all cases: 10 µM unless noted
[1] = tested on: DU-145 prostate
[2] = tested on: K-562 leukemia
[3] = tested on: MALME-3M melanoma
[4] = tested on: MDA-MB-231 breast
[5] = tested on: RXF 393 renal
[6] = tested on: SF-268 CNS
[7] = tested on: SF-295 CNS
[8] = tested on: SF-539 CNS
[9] = tested on: UACC-257 melanoma
[10] = tested on: M14 melanoma
[11] = tested on: HCT-15 colon
[12] = tested on: HT29 colon
[13] = tested on: SNB-75 CNS
[14] = tested on: SNB-19 CNS
[15] = tested on: U251 CNS
[16] = tested on: PC-3 prostate
[17] = tested on: SK-MEL-5 melanoma
[18] = tested on: UACC-62 melanoma
[19] = tested on: LOX IMVI melanoma
[20] = tested on: SK-MEL-28 melanoma

Measured: growth

COc1ccc(C(C(=O)O)c2ccc(OC)cc2)cc1
inactive: [1] 105% | [2] 105% | [3] 128% | [4] 120% | [5] 128% | [6] 103% | [7] 104% | [8] 105% | [9] 110% | [10] 114% | [11] 99.4% | [12] 114% | [13] 72.2% | [14] 113% | [15] 113% | [16] 101% | [17] 110% | [18] 116% | [19] 106% | [20] 107%

CCN1c2ccccc2C(Cl)(c2ccc(N(C)C)cc2)c2ccccc21
active: [3] 9.82% | [12] 3.81%
inactive: [1] 74.1% | [2] 60.8% | [4] 70.3% | [5] 59.4% | [6] 54.2% | [7] 88.4% | [8] 93.7% | [9] 70.3% | [10] 72.9% | [11] 73.6% | [13] 68.5% | [14] 53.8% | [15] 19.5% | [16] 25.6% | [17] 78.9% | [18] 51.6% | [19] 18.9% | [20] 86.2%

COc1ccc2c(c1)C(C)Cc1c(Cl)nc(C)nc1N2C (stereo not given)
active: [5] -0.792% | [7] 7.77% | [8] 4.64% | [12] -13.3%
inactive: [1] 34% | [2] 11.7% | [3] 80.7% | [4] 19% | [6] 43.2% | [9] 78.1% | [10] 13.5% | [11] 18.4% | [13] 39.3% | [14] 24.7% | [15] 21.9% | [16] 14.8% | [17] 24% | [18] 27% | [19] 43.7% | [20] 80.1%

COc1ccc(/C=C/C=C\C(=O)c2ccc(-n3ccnc3)cc2)cc1
inactive: [1] 98% | [2] 66.2% | [3] 92.8% | [4] 94% | [5] 92.7% | [6] 96.2% | [7] 99.7% | [8] 97.9% | [9] 93.1% | [10] 21.3% | [11] 91.3% | [12] 93.4% | [13] 90.8% | [14] 87.6% | [15] 83.3% | [16] 88.8% | [17] 88.6% | [18] 79.1% | [19] 93.5% | [20] 104%

C=C(C)[C@@H]1CC[C@]2(C(=O)NCCCCCCN(CCCN)CCCN)CC[C@]3(C)[C@H](CC[C@@H]4[C@@]5(C)CC[C@H](OCCCN)C(C)(C)[C@@H]5CC[C@]43C)[C@@H]12
inactive: [1] 55% [100 µM] | [3] 43.7% [100 µM] | [4] 37.3% [100 µM] | [5] 69.6% [100 µM] | [6] 99.1% [100 µM] | [7] 92.2% [100 µM] | [8] 79.9% [100 µM] | [9] 88% [100 µM] | [10] 106% [100 µM] | [11] 81.8% [100 µM] | [13] 84.5% [100 µM] | [14] 80.8% [100 µM] | [16] 60.9% [100 µM] | [17] 85.9% [100 µM] | [18] 120% [100 µM] | [20] 101% [100 µM]
active: [2] 1.52% [100 µM] | [12] 4.21% [100 µM] | [15] -39.4% [100 µM] | [19] 5.71% [100 µM]

O=C(N[C@@H]1CCCc2ccccc21)[C@H](CCC(=O)N1CCN(C2CCCCC2)CC1)N1C(=O)[C@@H](N2C(=O)OC[C@@H]2c2ccccc2)[C@H]1/C=C/c1ccccc1
active: [3] -41.1% | [8] 4.65% | [12] -14.2% | [17] -93.2% | [19] -40.5%
inactive: [1] 57.9% | [2] 14.6% | [4] 16.4% | [5] 23% | [6] 15.8% | [7] 30.3% | [9] 10.7% | [10] 14.2% | [11] 12.1% | [13] 65.7% | [14] 39.2% | [15] 30.6% | [16] 12.1% | [18] 51% | [20] 24.8%

CC(C)CCNCC(C)(C)O
inactive: [1] 118% | [2] 109% | [3] 121% | [4] 116% | [5] 117% | [6] 106% | [7] 111% | [8] 101% | [9] 102% | [10] 110% | [11] 99.1% | [12] 103% | [13] 90.3% | [14] 109% | [15] 104% | [16] 98.6% | [17] 113% | [18] 111% | [19] 101% | [20] 122%

COc1cc(-c2cc(-c3ccc(Nc4ncnc5cc(Cl)ccc45)cc3)nc(N3CCCCC3)n2)cc(OC)c1OC
inactive: [1] 102% | [2] 92.3% | [3] 95.1% | [4] 92% | [5] 106% | [6] 88.4% | [7] 104% | [8] 93.6% | [9] 111% | [10] 106% | [11] 99.5% | [12] 87.7% | [13] 108% | [14] 100% | [15] 98.9% | [16] 88.1% | [17] 97.7% | [18] 95.5% | [19] 97.3% | [20] 108%

COc1cc2c(=O)[nH]c3cc([N+](=O)[O-])ccc3c2cc1[N+](=O)[O-]
inactive: [1] 73.4% | [2] 49.2% | [3] 50.3% | [4] 56% | [5] 72.2% | [6] 63.7% | [7] 47.9% | [8] 45% | [9] 41.7% | [10] 76.4% | [11] 46% | [12] 30.6% | [13] 36.5% | [14] 58.3% | [15] 37.8% | [16] 55.2% | [17] 41.3% | [18] 41.4% | [19] 36.7% | [20] 78.5%

CC1(C)NCCC[C@]2(C)[C@H]3C=CC4=C5C[C@](C)(CO)CC[C@]5(C)CC[C@@]4(C)[C@]3(C)CC[C@@H]12
active: [1] -89.5% [100 µM] | [2] -25.4% [100 µM] | [3] -82.6% [100 µM] | [4] -94% [100 µM] | [5] -70.4% [100 µM] | [6] -69.9% [100 µM] | [7] -90.1% [100 µM] | [8] -93.3% [100 µM] | [9] -80.5% [100 µM] | [10] -82.1% [100 µM] | [11] -89.3% [100 µM] | [12] -62.1% [100 µM] | [13] -97.7% [100 µM] | [14] -90.4% [100 µM] | [15] -59.7% [100 µM] | [16] -79.1% [100 µM] | [17] -91.5% [100 µM] | [18] -94.3% [100 µM] | [19] -91.5% [100 µM] | [20] -97.3% [100 µM]

Cc1cc(C)nc(SCC(=O)Nc2cccc(N=Cc3ccccc3O)c2)n1
inactive: [1] 104% | [2] 96.2% | [3] 101% | [4] 89.5% | [5] 101% | [6] 98.7% | [7] 102% | [8] 100% | [9] 103% | [10] 98.2% | [11] 105% | [12] 101% | [13] 81.9% | [14] 93% | [15] 94.9% | [16] 90.3% | [17] 103% | [18] 94.1% | [19] 103% | [20] 106%

Nc1cc(C(=O)O)[nH]c(=S)n1
inactive: [1] 106% | [2] 115% | [3] 89.8% | [4] 100% | [5] 96.9% | [6] 98.6% | [7] 101% | [8] 104% | [9] 93.3% | [10] 93.7% | [11] 101% | [12] 101% | [13] 91.4% | [14] 97.5% | [15] 95% | [16] 99.8% | [17] 98.8% | [18] 95.2% | [19] 100% | [20] 96.7%

CCOc1ccc(/C=C(\C#N)c2cc3ccccc3[nH]2)cc1
inactive: [1] 81% | [2] 15.3% | [3] 60% | [4] 71.9% | [5] 58.6% | [6] 84.2% | [7] 58.3% | [8] 68.3% | [9] 79.2% | [10] 39% | [11] 28.8% | [12] 13.8% | [13] 67.1% | [14] 80.2% | [15] 41.7% | [16] 68.2% | [17] 72.2% | [18] 43.9% | [19] 46.4% | [20] 69.7%

C=C(C)[C@@H]1CC[C@]2(COCCCN)CC[C@]3(C)[C@H](CC[C@@H]4[C@@](C)(CCCNCCCN)[C@H](C(=C)C)CC[C@]43C)[C@@H]12
active: [1] -83.4% [100 µM] | [2] -34.1% [100 µM] | [3] -58.2% [100 µM] | [4] -63.8% [100 µM] | [5] -48.6% [100 µM] | [6] -58.7% [100 µM] | [7] -52.7% [100 µM] | [8] -62.2% [100 µM] | [9] -74.1% [100 µM] | [10] -35.4% [100 µM] | [11] -53.4% [100 µM] | [12] -23.1% [100 µM] | [13] -74.1% [100 µM] | [14] -60.1% [100 µM] | [15] -51.5% [100 µM] | [16] -53.9% [100 µM] | [17] -55.1% [100 µM] | [18] -72.4% [100 µM] | [19] -49.7% [100 µM] | [20] -63.3% [100 µM]

CCCCCCCCCCCCCC[n+]1cccc(C(N)=O)c1
inactive: [1] 27.8% | [9] 24.3% | [11] 67.6% | [19] 15.7% | [20] 28.5%
active: [2] 9.03% | [3] -33.9% | [4] -22.9% | [5] -41.4% | [6] -24.2% | [7] -30.9% | [8] -5.92% | [10] -38.8% | [12] 0.436% | [13] -57.2% | [14] -69.4% | [15] -72.7% | [16] -29% | [17] -90.9% | [18] 1.18%
